# PubChem BioAssay AID1729 (National Center for Advancing Translational Sciences (NCATS), 2009)
# Inconclusive results are not listed. Values without a mark were called inactive. Activity calls are given as the source filed them. The call rests on the fitted dose curve; in most records, active means well fitted curve in the direction sought with a large enough effect; inconclusive means small, poorly fitted or top-dose-only effect, or effect the other way, or another doubt; inactive means no such curve, though single readings can be large or run the other way.
# Target: Epidermal growth factor receptor (Homo sapiens) (UniProt P00533)
# Sequence (P00533 whole entry T790M, looked up): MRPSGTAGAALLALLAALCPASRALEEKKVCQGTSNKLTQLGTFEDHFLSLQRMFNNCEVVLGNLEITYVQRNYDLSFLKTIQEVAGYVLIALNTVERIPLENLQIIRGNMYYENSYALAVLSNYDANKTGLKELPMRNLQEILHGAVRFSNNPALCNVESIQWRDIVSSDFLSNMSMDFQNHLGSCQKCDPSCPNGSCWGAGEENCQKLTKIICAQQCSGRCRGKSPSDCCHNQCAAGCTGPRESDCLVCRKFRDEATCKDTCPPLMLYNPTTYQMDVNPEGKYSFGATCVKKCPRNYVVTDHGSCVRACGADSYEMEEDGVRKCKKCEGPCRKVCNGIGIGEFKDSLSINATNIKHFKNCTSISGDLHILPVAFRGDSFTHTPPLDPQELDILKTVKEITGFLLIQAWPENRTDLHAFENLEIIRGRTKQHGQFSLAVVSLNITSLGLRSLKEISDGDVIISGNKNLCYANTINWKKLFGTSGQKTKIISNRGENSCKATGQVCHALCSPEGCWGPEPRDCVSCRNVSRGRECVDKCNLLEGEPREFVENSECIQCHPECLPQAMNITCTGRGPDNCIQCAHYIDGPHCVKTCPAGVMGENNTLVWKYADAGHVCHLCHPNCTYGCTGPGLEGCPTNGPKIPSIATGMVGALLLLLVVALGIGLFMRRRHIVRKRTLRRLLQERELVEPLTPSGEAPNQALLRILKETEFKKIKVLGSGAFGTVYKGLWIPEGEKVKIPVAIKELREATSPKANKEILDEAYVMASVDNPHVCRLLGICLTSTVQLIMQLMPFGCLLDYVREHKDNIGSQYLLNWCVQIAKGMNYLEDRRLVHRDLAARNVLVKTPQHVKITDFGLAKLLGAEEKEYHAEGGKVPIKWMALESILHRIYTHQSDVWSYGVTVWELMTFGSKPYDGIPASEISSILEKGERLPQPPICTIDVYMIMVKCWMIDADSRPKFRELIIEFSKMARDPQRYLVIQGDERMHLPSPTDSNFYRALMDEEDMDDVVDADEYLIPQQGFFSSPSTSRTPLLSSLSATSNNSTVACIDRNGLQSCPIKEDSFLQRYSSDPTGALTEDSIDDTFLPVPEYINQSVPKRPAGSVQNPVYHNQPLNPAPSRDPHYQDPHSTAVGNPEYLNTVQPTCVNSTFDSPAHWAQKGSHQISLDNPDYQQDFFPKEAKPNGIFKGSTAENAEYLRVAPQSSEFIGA
# Experiment: Assay for Inhibitors of the ERK Signaling Pathway using a Homogeneous Screening Assay: EGFR T790M Kinase Inhibition
# Details: EGFR T790M kinase biochemical inhibition assay; series mostly up to 21.9 µM; activity change, negative = inhibition: at the top concentration
# Source text: qHTS Assay for Inhibitors of the ERK Signaling Pathway using a Homogeneous Screening Assay
# NIH Chemical Genomics Center [NCGC]
# NIH Molecular Libraries Screening Centers Network [MLSCN]
# Assay Submitter (PI): Dr. Wei Zheng, NCGC/NIH
# The Ras/extracellular-signal-regulated kinase (ERK) mitogen activated protein (MAP) kinase signaling pathway (ERK1/2 cascade) plays is a key role in transmitting signals from the cell surface to the nucleus (Nishida and Gotoh 1993; Chang and Karin, 2001). The cascade is initiated by the small G-protein Ras, which recruits Raf […], where activation occurs. Alternatively, this pathway can be activated by elevating intracellular cAMP.
# Activation of the ERK pathway is essential in increased cell division and cell survival. Sustained and constitutive activation of the ERK pathway, however, has been linked to uncontrolled cell proliferation, increased cell survival, and tumor progression. Thus, the ERK has been as an attractive target for cancer chemotherapy in the past few years (Sebolt-Leopold and Herrera, 2004). Given its physiological and pathological importance, assessment of ERK phosphorylation has been broadly performed in both basic research and drug discovery. Most assays for the measurement of ERK phosphorylation use the antibody-based detection methods, such as western blot and ELISA. These assays require multiple reagent additions with cell wash steps and are not suitable for high-throughput screening.
# The current cell-based ERK phosphorylation assay was performed using AlphaScreen platform. AlphaScreen is a two bead-based proximity-dependent chemical energy transfer luminescent assay platform. The assay reagents (ERK SureFire(TM) kit) were supplied from TGR BioSciences (Australia). In the presence of specific antibodies, phosphorylated ERK will bring "donor" and "acceptor" beads to a proximity range (<200 nm), and subsequently lead a chemical luminescent reaction upon exciting donor beads with 680 nm laser. To validate pathway hits from the cell-based assay, enzyme assays consisting of EGFR tyrosine kinase, Raf and MEK were used as a means of deciphering the enzymes of target for the prioritized group of compounds derived from the HEK-293 cell based assay. The compounds were tested against significant members of the ERK signaling pathway EGFR and EGFR mutants (EGFR L858R, EGFR T790M, and EGFR L858R T790M). In order to establish the specificity of the prioritized compounds for EGFR and EGFR mutants, the compounds were also assayed against other important ERK signaling pathway enzymes, c-RAF and MEK-1.
# NCGC Assay Protocol Summary:
# The HTRF kinase assay (components supplied as kit by Cisbio) was chosen for the EGFR and EGFR mutant enzyme assays that applied the time resolved fluorescence resonance energy transfer (TR-FRET) principle. A peptide substrate is labeled with a biotin that can bind to XL665 labeled streptavidin and the anti-phosphoresidue antibody is labeled with Eu+. Upon phosphorylation of the substrate, the antibody binds to phosphorylated substrate that enables TR-FRET detection in homogenous assay format.
# An HTRF Kinease TK assay kit (Cisbio, Bedford, MA) was used to develop the EGFR and EGFR mutant assays (Harbert et al., 2008. Harbert C, Marshall J, Soh S, Steger K. Development of a HTRF Kinase Assay for Determination of Syk Activity. Current Chemical Genomics. 1: 20-26. 2008). EGFR and EGFR mutants were obtained from Invitrogen. The assay buffer was composed of 50 mM HEPES (pH 7.0), 5 mM MgCl2, 5mM DTT, 0.1 % NaN3, 0.1 % BSA and 0.1 mM orthovanadate.
# The HTRF assays were preformed according to the HTRF Kinease TK kit. Optimization for each enzyme was preformed in 384 well format (data not included). All reagents were dispensed into 1536 well plates.
# (1) Enzyme, […] EGFR at 3 nM final
# (2) Compound, 22 nl, Library Compounds in 0.128 to 10 mM titration series or control
# (3) Reagent, 1.5 ul 10 uM ATP and 0.25 uM substrate final
# (4) Incubation for 30 min, Ambient conditions
# […]
Structure (SMILES),"activity change, negative = inhibition",Potency
COc1ccc(C(=O)c2ccc(Cl)c([N+](=O)[O-])c2)cc1,-4.67%,
CS(=O)(=O)CCNCc1nc(-c2ccc3ncnc(Nc4ccc(OCc5cccc(F)c5)c(Cl)c4)c3c2)cs1,-6.15%,
O=C(Nc1nc(-c2ccccc2)cs1)c1ccc(N2CCOCC2)c([N+](=O)[O-])c1,-3.77%,
Cc1nc2ccccc2nc(=O)c1NNc1ccccc1,,316 nM (active)
Cn1nc(-c2ccc(Cl)cc2)nc2c(=O)n(C)c(=O)nc1-2,4.21%,
Fc1ccc(Nc2ncnc3sc4c(c23)CCC4)cc1F,-2.3%,
N#C/C(=C(/N)Sc1ccc(N)cc1)c1ccccc1C(F)(F)F,,inactive
Cc1ccc(NNc2c(C)nc3ccccc3nc2=O)cc1,-13.2%,
Cn1c(=O)[nH]c2nnc(-c3ccc(Cl)c(Cl)c3)nc2c1=O,2.61%,
Cc1ccc2nc(=O)c(NNc3ccccc3)cnc2c1,,355 nM (active)
CCN(CC)CCC(=O)Nc1cccc2c1C(=O)c1ccccc1C2=O,-1.03%,
CCn1c(=O)c2[nH]c(-c3ccccc3)nc2n(CC)c1=O,-2.65%,
